Molecules are shown by their SMILES. Where a name gives a salt, the structure may show the parent alone. ± gives the standard deviation of the averaged measurements.

Growth data for seven compounds are collected here from the supplement of paper PMC9262897, “Low-cost anti-mycobacterial drug discovery using engineered E. coli” (Nature Communications, 2022).

Test in all cases: growth (OD600 after 10 h); higher = more growth (less inhibition)
Assay [1] has as its system E. coli TESEC Alr+ wild-type control. The note with it: compound 0.1 mM; raw OD600 reference: median of DMSO wells 0.241, cell-free background 0.041. The method, then: (§1)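 TESEC Mtb Alr E. coli, or the Alr+ wild-type control, in 384-well plates with Prestwick library compounds at 0.1 mM and 1% DMSO, across arabinose induction levels of 1E3 to 1E7 nM. Growth is read as OD600 after 10 h at 37 °C in triplicate biological replicates.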

The subject of assay [2] is E. coli TESEC Mtb Alr. As to conditions: compound 0.1 mM. The method, then: as §1
The test system of the next assay is E. coli TESEC Mtb Asd. The note with it: compound 0.1 mM. The method, then:
(§2)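 TESEC E. coli strains in which the native enzyme is deleted and replaced by arabinose-inducible Mtb Asd, DapB, CysH or TrpD, each grown in its selective medium. Strains were screened against the Prestwick library at 0.1 mM and 1% DMSO in 384-well format at low and high arabinose induction. Growth is read as OD600 after 10 h in triplicate.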

The test system of the next assay is E. coli TESEC Mtb DapB. As to conditions: compound 0.1 mM. The method, then: as §2
Assay [3] concerns E. coli TESEC Alr+ wild-type control. As to conditions: compound 0.1 mM; raw OD600 reference: median of DMSO wells 0.49, cell-free background 0.052. The method, then: (§3)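 TESEC Mtb Alr E. coli (ΔaraC ΔtolC ΔentC Δalr ΔdadX, arabinose-inducible Mtb Alr) or the Alr+ wild-type control strain, grown in defined M9-fructose medium without D-alanine in 96-well plates with Prestwick library compounds at 0.1 mM and 1% DMSO. Low Alr induction is 0.1 µM arabinose and high induction is 10 mM arabinose.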

In assay [4] the test system is E. coli TESEC Mtb Alr. The note with it: compound 0.1 mM. The method, then: as §3
This is another data set of the same source.

Where [5] appears, read: arabinose 1000 nM, raw OD600 reference: median of DMSO wells 0.294, cell-free background 0.041.
[6] abbreviates: arabinose 10000 nM, raw OD600 reference: median of DMSO wells 0.264, cell-free background 0.041.
[7] abbreviates: arabinose 100000 nM, raw OD600 reference: median of DMSO wells 0.201, cell-free background 0.041.
Setting [8] is: arabinose 1000000 nM, raw OD600 reference: median of DMSO wells 0.193, cell-free background 0.041.
[9] abbreviates: arabinose 10000000 nM, raw OD600 reference: median of DMSO wells 0.146, cell-free background 0.041.
The mark [10] stands for this setting: arabinose induction (level): High, raw OD600 reference: median of DMSO wells 0.331, cell-free background 0.041.
Setting [11] is: arabinose induction (level): Low, raw OD600 reference: median of DMSO wells 0.417, cell-free background 0.041.
Setting [12] is: arabinose induction (level): High, raw OD600 reference: median of DMSO wells […], cell-free background 0.041.
The mark [13] stands for this setting: arabinose induction (level): Low, raw OD600 reference: median of DMSO wells 0.227, cell-free background 0.041.
The mark [14] stands for this setting: arabinose 100 nM, raw OD600 reference: median of DMSO wells 0.413, cell-free background 0.052.
The mark [15] stands for this setting: arabinose 10000000 nM, raw OD600 reference: median of DMSO wells […], cell-free background 0.052.

With `COc1cc([S+](C)[O-])ccc1-c1nc2cccnc2[nH]1` (stereo unspecified) [Sulmazole], the growth in assay [1] stood at 0.227 ± 0.0056; in the assay with E. coli TESEC Mtb Alr [2] (setting [5]), 0.282 ± 0.023; in the assay on E. coli TESEC Mtb Alr [2] (setting [6]), 0.264 ± 0.0096; with E. coli TESEC Mtb Alr [2] (setting [7]) it was 0.161 ± 0.027; with E. coli TESEC Mtb Alr [2] (setting [8]) it was 0.2 ± 0.0059; in the assay with E. coli TESEC Mtb Alr [2] (setting [9]) it was 0.1223 ± 0.00055. In addition, the growth was found to be 0.231 ± 0.039 in the assay on E. coli TESEC Mtb Asd (setting [10]); 0.387 ± 0.049 with E. coli TESEC Mtb Asd (setting [11]); 0.18 ± 0.0052 in the assay on E. coli TESEC Mtb DapB (setting [12]); 0.209 ± 0.0037 in the assay with E. coli TESEC Mtb DapB (setting [13]); 0.4254 ± 0.0034 in assay [3]; 0.392 ± 0.0053 in the assay on E. coli TESEC Mtb Alr [4] (setting [14]). The compound also came in with a growth in the assay on E. coli TESEC Mtb Alr [4] (setting [15]) of 0.342 ± 0.034.
With `CC(C)(C(=O)c1cccnc1)c1cccnc1` [Metyrapone], the growth came to 0.246 ± 0.0034 in assay [1]; 0.311 ± 0.017 in the assay on E. coli TESEC Mtb Alr [2] (setting [5]); 0.273 ± 0.0073 with E. coli TESEC Mtb Alr [2] (setting [6]); 0.198 ± 0.0061 with E. coli TESEC Mtb Alr [2] (setting [7]); 0.2 ± 0.017 with E. coli TESEC Mtb Alr [2] (setting [8]); 0.1411 ± 0.00086 with E. coli TESEC Mtb Alr [2] (setting [9]). In addition, the growth in the assay on E. coli TESEC Mtb Asd (setting [10]) is 0.317 ± 0.017; with E. coli TESEC Mtb Asd (setting [11]) it was 0.428 ± 0.0064; with E. coli TESEC Mtb DapB (setting [12]), 0.179 ± 0.015; in the assay on E. coli TESEC Mtb DapB (setting [13]), 0.188 ± 0.01; in assay [3], 0.637 ± 0.095; with E. coli TESEC Mtb Alr [4] (setting [14]) it was 0.409 ± 0.013. In addition, in the assay with E. coli TESEC Mtb Alr [4] (setting [15]), the growth was 0.3383 ± 0.0029.
`CC(=O)N(O)CCCCCNC(=O)CCC(=O)N(O)CCCCCNC(=O)CCC(=O)N(O)CCCCCN` [Deferoxamine mesylate]: the growth in assay [1] amounted to 0.0549 ± 0.00064; with E. coli TESEC Mtb Alr [2] (setting [5]), 0.054 ± 0.0048; with E. coli TESEC Mtb Alr [2] (setting [6]), 0.0561 ± 0.0031; in the assay with E. coli TESEC Mtb Alr [2] (setting [7]), 0.0487 ± 0.0017; in the assay with E. coli TESEC Mtb Alr [2] (setting [8]), 0.0567 ± 0.0044; in the assay with E. coli TESEC Mtb Alr [2] (setting [9]), 0.0625 ± 0.00017. Also, the growth in the assay with E. coli TESEC Mtb Asd (setting [10]) came to 0.139 ± 0.015; in the assay with E. coli TESEC Mtb Asd (setting [11]) it was 0.141 ± 0.027; in the assay on E. coli TESEC Mtb DapB (setting [12]), 0.137 ± 0.021; with E. coli TESEC Mtb DapB (setting [13]), 0.13 ± 0.0032; in assay [3], 0.1754 ± 0.0017; in the assay on E. coli TESEC Mtb Alr [4] (setting [14]), 0.113 ± 0.046. For the same compound, the growth in the assay on E. coli TESEC Mtb Alr [4] (setting [15]) turned out to be 0.0677 ± 0.0037.
For `CC(C)NC[C@H](O)COc1cccc2ccccc12` [(S)-propranolol hydrochloride], the growth in assay [1] was 0.202 ± 0.0096; with E. coli TESEC Mtb Alr [2] (setting [5]), 0.263 ± 0.011; in the assay on E. coli TESEC Mtb Alr [2] (setting [6]), 0.295 ± 0.0058; with E. coli TESEC Mtb Alr [2] (setting [7]), 0.18 ± 0.016; in the assay with E. coli TESEC Mtb Alr [2] (setting [8]), 0.191 ± 0.014; in the assay with E. coli TESEC Mtb Alr [2] (setting [9]), 0.149 ± 0.0089. The growth was found to be 0.279 ± 0.071 with E. coli TESEC Mtb Asd (setting [10]); 0.308 ± 0.043 in the assay with E. coli TESEC Mtb Asd (setting [11]); 0.173 ± 0.025 with E. coli TESEC Mtb DapB (setting [12]); 0.231 ± 0.051 with E. coli TESEC Mtb DapB (setting [13]); 0.497 ± 0.031 in assay [3]; 0.424 ± 0.0079 in the assay on E. coli TESEC Mtb Alr [4] (setting [14]). The same compound showed a growth in the assay on E. coli TESEC Mtb Alr [4] (setting [15]) of 0.332 ± 0.016.
`C1CCC(C(CC2CCCCN2)C2CCCCC2)CC1` (stereo unspecified) [Perhexiline maleate]: the growth turned out to be 0.0393 ± 0.0002 in assay [1]; 0.0389 ± 0.00046 with E. coli TESEC Mtb Alr [2] (setting [5]); 0.03913 ± 0.00021 with E. coli TESEC Mtb Alr [2] (setting [6]); 0.0407 ± 0.00064 in the assay on E. coli TESEC Mtb Alr [2] (setting [7]); 0.03897 ± 0.00023 in the assay with E. coli TESEC Mtb Alr [2] (setting [8]); 0.0389 ± 0.0004 in the assay on E. coli TESEC Mtb Alr [2] (setting [9]). Besides, the growth in the assay with E. coli TESEC Mtb Asd (setting [10]) amounted to 0.04767 ± 0.00047; in the assay with E. coli TESEC Mtb Asd (setting [11]), 0.048 ± 0.0016; in the assay on E. coli TESEC Mtb DapB (setting [12]) it was 0.0462 ± 0.0004; in the assay with E. coli TESEC Mtb DapB (setting [13]), 0.0474 ± 0.002; in assay [3], 0.0486 ± 0.00055; in the assay with E. coli TESEC Mtb Alr [4] (setting [14]) it was 0.168 ± 0.18. In the assay on E. coli TESEC Mtb Alr [4] (setting [15]), the growth is 0.0522 ± 0.0012.
Regarding `CN1CCCN=C1/C=C/c1cccc(O)c1` [Oxantel pamoate], the growth amounted to 0.216 ± 0.016 in assay [1]; 0.303 ± 0.013 in the assay on E. coli TESEC Mtb Alr [2] (setting [5]); 0.236 ± 0.0088 with E. coli TESEC Mtb Alr [2] (setting [6]); 0.226 ± 0.039 with E. coli TESEC Mtb Alr [2] (setting [7]); 0.141 ± 0.0019 in the assay with E. coli TESEC Mtb Alr [2] (setting [8]); 0.189 ± 0.0049 in the assay on E. coli TESEC Mtb Alr [2] (setting [9]). The growth with E. coli TESEC Mtb Asd (setting [10]) is 0.282 ± 0.051; in the assay with E. coli TESEC Mtb Asd (setting [11]), 0.258 ± 0.009; in the assay on E. coli TESEC Mtb DapB (setting [12]) it was 0.1953 ± 0.0019; in the assay on E. coli TESEC Mtb DapB (setting [13]), 0.218 ± 0.019; in assay [3] it was 0.496 ± 0.038; in the assay with E. coli TESEC Mtb Alr [4] (setting [14]), 0.405 ± 0.011. In addition, the growth in the assay on E. coli TESEC Mtb Alr [4] (setting [15]) stood at 0.326 ± 0.013.
For the compound `CCN(CC)CCNC(=O)c1cc(Cl)c(N)cc1OC` [Metoclopramide monohydrochloride], the growth in assay [1] is 0.2268 ± 0.0011; in the assay on E. coli TESEC Mtb Alr [2] (setting [5]), 0.278 ± 0.016; in the assay with E. coli TESEC Mtb Alr [2] (setting [6]), 0.252 ± 0.017; in the assay on E. coli TESEC Mtb Alr [2] (setting [7]), 0.195 ± 0.015; in the assay with E. coli TESEC Mtb Alr [2] (setting [8]) it was 0.179 ± 0.0077; in the assay on E. coli TESEC Mtb Alr [2] (setting [9]) it was 0.144 ± 0.0028. Moreover, the growth in the assay on E. coli TESEC Mtb Asd (setting [10]) is 0.252 ± 0.015; with E. coli TESEC Mtb Asd (setting [11]), 0.485 ± 0.011; with E. coli TESEC Mtb DapB (setting [12]), 0.193 ± 0.01; in the assay on E. coli TESEC Mtb DapB (setting [13]), 0.221 ± 0.018; in assay [3], 0.633 ± 0.05; in the assay with E. coli TESEC Mtb Alr [4] (setting [14]), 0.409 ± 0.0098. Also, the growth with E. coli TESEC Mtb Alr [4] (setting [15]) amounted to 0.358 ± 0.0081.
